Active and inactive are the calls of the source. How the calls were made is not given here.
The compounds below were run against Dual specificity protein kinase CLK1 (Homo sapiens) (UniProt P49759) (assay: ligand-induced CLK1 melting temperature shift – biophysical, recombinant human kinase, DSF (AID 382)). Settings: Recombinant CLK1, thermal shift (DSF), at 10 µM, protein 2 µM, buffer 10 mM HEPES, NaCl 150 mM, with 50 mM Arg/Glu, stronger effect = higher value.
Dual specificity protein kinase CLK1 (Homo sapiens), sequence (P49759 whole entry, looked up): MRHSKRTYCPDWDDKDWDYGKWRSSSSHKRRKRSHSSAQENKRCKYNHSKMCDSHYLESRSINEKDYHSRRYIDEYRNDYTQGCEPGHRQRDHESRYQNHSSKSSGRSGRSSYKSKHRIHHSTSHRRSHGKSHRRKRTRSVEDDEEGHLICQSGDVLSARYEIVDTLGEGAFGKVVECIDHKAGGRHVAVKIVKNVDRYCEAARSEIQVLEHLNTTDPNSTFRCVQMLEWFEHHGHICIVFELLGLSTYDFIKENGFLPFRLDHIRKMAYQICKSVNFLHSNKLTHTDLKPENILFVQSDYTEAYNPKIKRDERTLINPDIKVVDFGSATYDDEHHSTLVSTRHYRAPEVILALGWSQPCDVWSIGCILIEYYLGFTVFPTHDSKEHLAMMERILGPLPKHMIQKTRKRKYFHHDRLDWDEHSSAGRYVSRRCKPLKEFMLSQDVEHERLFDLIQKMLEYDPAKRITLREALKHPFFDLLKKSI

Tm shift, active:
Clc1cccc(Nc2ccn3ncc(-c4ccc5c(c4)OCO5)c3n2)c1 6.85 Celsius
CCN1/C(=C/C(C)=O)Sc2ccc(OC)cc21 6.91 Celsius
Nc1nc(Nc2ccc(S(N)(=O)=O)cc2)nn1C(=S)Nc1c(F)cccc1F 11.8 Celsius
CCC(CO)Nc1ccc2ncc(-c3ccc(F)c(Cl)c3)n2n1 (stereo not drawn) 5.64 Celsius
CC(C)[C@@H](CO)Nc1ccc2ncc(-c3ccc(C#N)cc3)n2n1 5.84 Celsius

Same assay, conditions: Recombinant CLK1, thermal shift (DSF), at 10 µM, protein 2 µM, buffer 10 mM HEPES, pH 7.5, NaCl 150 mM, with 50 µM L-Arg/L-Glu (1:1), stronger effect = higher value

Tm shift, active:
OCC1=C(O)C(O)[C@@H](N2CNc3cc(Cl)c(Cl)cc32)O1 (stereo partly drawn) 3.1 Celsius
c1cncc(-c2cnc3ccc(NC4CCOCC4)nn23)c1 3.3 Celsius
CCC(CO)Nc1ccc2ncc(-c3cccc(C(C)=O)c3)n2n1 (stereo not drawn) 6.1 Celsius
Cc1cc(Nc2nc(-c3ccccc3)nc3ccccc23)n[nH]1 5.8 Celsius
CC(C)[C@@H](CO)Nc1ccc2ncc(-c3cccc(OC(F)(F)F)c3)n2n1 4.6 Celsius
O=C1NC(=O)C(c2cn(CCCn3ccnc3)c3ccccc23)=C1Nc1ccccc1 5.8 Celsius
CC(=O)c1cccc(-c2cnc3ccc(NC4CCOCC4)nn23)c1 5.2 Celsius
CCC(CO)Nc1ccc2ncc(-c3ccc(OC)nc3)n2n1 (stereo not drawn) 4.5 Celsius
N#CCCc1ccc2c(c1)-c1[nH]c3ccc(-n4oo4)cc3c1CC(=O)N2 3.1 Celsius
CC(C)[C@@H](CO)Nc1ccc2ncc(-c3cccc(O)c3)n2n1 4.2 Celsius
COc1cncc(-c2cnc3ccc(NC4CCOCC4)nn23)c1 3.2 Celsius
OCC(O)CCO/N=C1/C(c2c(O)[nH]c3ccccc23)=Nc2ccccc21 (stereo not drawn) 7.7 Celsius
CCC(CO)Nc1ccc2ncc(-c3cccc(OC(F)(F)F)c3)n2n1 (stereo not drawn) 5.3 Celsius
CCC(CO)Nc1ccc2ncc(-c3ccc(CO)cc3)n2n1 (stereo not drawn) 5.3 Celsius
CC(=O)Nc1cccc(-c2cnc3ccc(NC4CCOCC4)nn23)c1 8.8 Celsius
Fc1ccc(-c2cnc3ccc(NC4CCOCC4)nn23)cc1 5.3 Celsius
O=C1NCc2c1c1c3ccccc3[nH]c1c1[nH]c3ccccc3c21 3.1 Celsius
NC1=N/C(=C2\CCNC(=O)c3[nH]ccc32)C(=O)N1 6 Celsius

Source: PubChem BioAssay AID382 (SGCOxCompounds, 2006)
